Several values for one entry are separate records, joined by “and”; a condition that tells them apart may be missing. Equal values may be shown once. The whole screen tested about 410,000 compounds, of which about 310 (0.076%) were called active. Roughly 2% stayed inconclusive and do not appear here. Calls follow the shape of the dose curve; as a rule, active = well fitted activation curve with a large enough effect; inconclusive = small, poorly fitted or top-dose-only effect, or another doubt; inactive = no such curve, though single readings can be large or run the other way. What follows is part of a selection rich in actives, with near analogues and random picks from the rest. Where a structure was tested more than once in an assay, its records may differ in their call.
biological target: Parathyroid hormone/parathyroid hormone-related peptide receptor (Homo sapiens) (UniProt Q03431); experiment: qHTS for PTHR1 Agonists: Primary Screen; settings: HEK293 GP2 PTHR1 cells, GloSensor cAMP luminescence, 1 h; series mostly up to 115 µM; activation: at the top concentration; also: nearly all actives have a fitted effect of over 55% in size
Sequence (Q03431 whole entry, looked up): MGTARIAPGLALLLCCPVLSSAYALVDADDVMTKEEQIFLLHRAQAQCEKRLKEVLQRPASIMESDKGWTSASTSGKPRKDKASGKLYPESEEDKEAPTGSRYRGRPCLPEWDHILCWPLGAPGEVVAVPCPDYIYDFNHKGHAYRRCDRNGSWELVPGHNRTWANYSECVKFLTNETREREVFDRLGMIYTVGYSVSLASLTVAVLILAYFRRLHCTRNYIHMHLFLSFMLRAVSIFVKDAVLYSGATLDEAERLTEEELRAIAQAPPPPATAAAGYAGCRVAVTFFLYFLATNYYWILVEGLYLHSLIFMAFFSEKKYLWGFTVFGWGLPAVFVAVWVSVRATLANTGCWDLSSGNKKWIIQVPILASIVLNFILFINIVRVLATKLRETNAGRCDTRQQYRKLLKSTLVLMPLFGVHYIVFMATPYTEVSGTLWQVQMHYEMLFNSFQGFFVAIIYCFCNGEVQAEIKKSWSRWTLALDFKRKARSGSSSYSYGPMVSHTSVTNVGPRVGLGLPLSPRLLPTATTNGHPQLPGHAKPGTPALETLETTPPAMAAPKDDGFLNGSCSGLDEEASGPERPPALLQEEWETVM
Text: The goal of the proposed studies is to discover new compounds that act as potent agonists on the parathyroid hormone receptor type-1 (PTHR1). The PTHR1 plays critical roles in maintaining blood calcium and phosphate levels, as well as in controlling bone remodeling. PTHR1 agonists could thus be useful for treating diseases such as hypoparathyroidism and osteoporosis. In the former disease, an agonist drug would help maintain normal blood calcium and phosphate levels under conditions of parathyroid hormone deficiency. In the latter disease, an agonist drug would stimulate new bone formation and thus reduce the risk of fracture, under conditions of bone fragility, as occurs in aging.
To that end, we performed a quantitative high-throughput screening (qHTS) of the Molecular Libraries Probe Centers Network (MLPCN) compound libraries at the NIH Chemical Genomics Center (NCGC) for the parathyroid hormone receptor type-1 (PTHR1) using a unique HEK-293-derived cell line (GP2) that expresses the PTHR1 and a glosensor cAMP reporter construct.
NIH Molecular Libraries Probe Production Centers Network [MLPCN]
NIH Chemical Genomics Center [NCGC]
Assay Submitter (PI): Thomas Gardella, Massachusetts General Hospital
4 microL are dispensed into a 1536-well micro plate to yield 3,000 cells/well. The plates are then incubated overnight, after which 4 microL of 0.5 mM of BIoTium Luciferin plus 0.5 mM IBMX are added. They are then incubated at 37 degree for one hour before 23 nL of compounds are added through pinning and then incubated at 37 degree again for another hour. After the plates are kept at room temperature for 15 min before they are read on the ViewLux to measure luminescence.
Potency is read from the fitted curve at half-maximal effect.

outcome, inactive:
CCc1nc2sc3c(Cl)ncnc3c2c2c1CCCC2
CCC(CC)c1nn2cc(-c3ccccc3)nc2s1
COc1cc(Cl)c(NC(=O)C(NS(=O)(=O)c2cccs2)C(C)C)c(OC)c1 (configuration not stated)
CCOC(=O)c1ccccc1NC(=O)c1sc2nc(-c3ccc(F)cc3)cn2c1C
CCC(=O)N1c2ccccc2CC1C(=O)N1CCN(c2ccccc2F)CC1 (configuration not stated)
Cc1ccc(C(=O)Nc2cc3c(cc2N2CCCC2)n(C)c(=O)c(=O)n3C)cc1
COc1ccccc1N1CCN(CCCNC(=O)c2cnn(-c3ccccc3Cl)c2C2CCN(C(=O)OC(C)(C)C)CC2)CC1
CCCCN(CC)CCCNC(=O)c1nn(C)c2c1CS(=O)(=O)c1ccccc1-2
CCOc1ccc(C(=O)c2cn(Cc3ccccc3OC)c3ccc(F)cc3c2=O)cc1
CC1CCN(S(=O)(=O)c2ccc3c(c2)N(CC(=O)NCCc2ccccc2)C(=O)CO3)CC1
COC(=O)c1ccccc1NC(=O)c1ccc2c(=O)n3c(nc2c1)CCCCC3
Cc1ccc(CNC(=O)CCC(=O)N2Cc3ccccc3Oc3ncccc32)cc1
Cc1cc(C)c(NC(=O)CSc2nc3nccnc3c(=O)n2CCc2c[nH]c3ccccc23)c(C)c1
CN(C)Cc1c(O)ccc2c(=O)c(-c3ccccc3Cl)coc12
CCCCC12CN3CC(C)(CN(C1)C3c1ccc(O)c(OC)c1)C2=O (configuration not stated)
COc1ccc(S(=O)(=O)N2CCN(c3ccc(F)cc3)CC2)cc1-c1noc(C)n1
COCCNS(=O)(=O)c1cc(-c2nn3c(C)nnc3c3ccccc23)ccc1C
CCOc1ccc(OCC)c(NC(=O)c2c(C)nn(-c3ccccc3)c2-n2cccc2)c1
Cc1cc(C)cc(NC(=O)CCCc2nc(-c3ccccc3Cl)no2)c1
O=C(NCCc1ccccc1)c1ccc2c(c1)N(Cc1ccc(F)cc1)C(=O)c1ccccc1S2(=O)=O
Cn1c(=O)c(C(=O)O)nn(-c2ccccc2)c1=O
COc1ccccc1-c1cc2nc(C)c(CCC(=O)NC3CCCCC3)c(C)n2n1

activation, inactive:
COc1cc(NC(=O)CCn2nc(C)cc2C)cc(OC)c1OC 1.35%
CSc1nc(-c2ccc(F)cc2)nc2c1Cc1c(CO)cnc(C)c1O2 -3.85%
CCCCC(=O)OC1=CN(Cc2ccccc2)S(=O)(=O)c2ccccc21 10.3%
Cc1ccc(NC(=O)CSc2nc3c(c(=O)[nH]2)CN(Cc2ccc4c(c2)OCO4)CC3)cc1C -21.9%
COc1ccc(N2CCN(S(=O)(=O)c3ccc(-c4coc(C)n4)cc3)CC2)cc1 -12.8%
CCC(=O)N1CCc2cc(S(=O)(=O)NC(Cc3ccccc3)C(=O)NCc3ccccc3)ccc21 (configuration not stated) -37.5%
Cc1ccc(C)c(N2CCN(C(=O)CN3C(=O)COc4ccc(S(=O)(=O)N5CCCCCC5)cc43)CC2)c1 7.52%
Cc1ccc(Cn2c(C)c3cnn(CC(=O)NCc4ccccc4)c(=O)c3c2C)cc1 -42.3%
CCOC(=O)C1CCN(c2nc3c(S(=O)(=O)c4ccc(CC)cc4)nnn3c3ccc(Cl)cc23)CC1 -39.7%
Cc1nn2c(=O)cc(COC(=O)CNC(=O)c3ccc(F)cc3)nc2s1 -21.7%
COc1cccc(NC(=O)N2CCN(C(=O)c3nsc4ccccc34)CC2)c1 -1.57%
CC1=C(c2ccc(C)c(C)c2)S(=O)(=O)NC1=NCc1ccccc1Cl -38.2%
COc1ccccc1CNC(=O)Cn1nc(C)c2nn(-c3ccc(Cl)cc3)c(C)c2c1=O -25.9%
Cc1ccc(C)c(N2CCN(c3ccc4cc(S(=O)(=O)N5CCC(C)CC5)ccc4n3)CC2)c1 -22%
Cc1cc(C)cc(NC(=O)CSc2nc(=O)n(CCN3CCOCC3)c3c2CCC3)c1 -21%
COc1ccccc1C(=O)Nc1c(C(=O)N(C)Cc2ccccc2)sc2nc(C)c(Cl)c(C)c12 -3.73%
CCC(C)c1ccc2oc(-c3ccc(NC(=O)c4cc5ccccc5o4)cc3)nc2c1 (configuration not stated) -31.3%
COc1cccc(CNC(=O)C2CCN(S(=O)(=O)c3ccc4c(ccn4C)c3)CC2)c1 -37.3%
CCN(CC)S(=O)(=O)c1ccc2c(c1)N(CC(=O)NCC(C)c1ccccc1)C(=O)CO2 (configuration not stated) 21.9%
COc1ccccc1NC(=O)Cn1cnc2ccc(S(=O)(=O)N3CCC(C)CC3)cc2c1=O -5.33%
COc1ccc(N2CCN(Cc3nc4c(c(=O)[nH]c(=O)n4C)n3Cc3ccc(Cl)cc3)CC2)cc1 -14.2%
O=C(O)c1ccc(CSc2nc3cccnc3n2Cc2cccc(F)c2)cc1 -22.9%
CCCc1nn2c(=O)cc(COC(=O)c3ccc(NC(=O)COc4ccc(F)cc4)cc3)nc2s1 5.84%
Cc1ccn2c(Nc3ccc4c(c3)OCCO4)c(-c3ccc(C)s3)nc2c1 -23.9%
COc1ccc(NC(=O)CSC2=Nc3ccccc3C3=NC(CC(=O)NCc4ccccc4OC)C(=O)N23)cc1Cl (configuration not stated) -3.88%
COc1cccc(CNC(=O)CCC(=O)N2CC3CCCN3c3ccccc32)c1 (configuration not stated) -22.2%
O=C(Cn1nc(C(F)(F)F)c2c1CCCC2)Nc1ccc(Cl)cc1 -28.6%
O=c1c2cccnc2n(Cc2cccc(F)c2)c(=O)n1Cc1ccccc1Cl -34.4%
Cc1ccc(-c2cnc(NCc3ccc(C(C)C)cc3)n2C)cc1 -25.2%
CN1CCN(C(CNC(=O)c2ccccc2F)c2ccc3c(c2)OCO3)CC1 (configuration not stated) 0.69%
CC(C)(C)c1ccc(C(=O)NCC(c2ccco2)S(=O)(=O)c2ccc(F)cc2)cc1 (configuration not stated) -96.9%
COc1ccc(CNc2nc(-c3ccc(Cl)cc3)cc(C(F)(F)F)n2)cc1 -35.1%
Cc1cc(C)cc(NS(=O)(=O)c2ccc(-c3cc(C)no3)s2)c1 -34.8%
Cc1cc(C)cc(NC(=O)Cn2c(=O)c3ccccc3n3nncc23)c1 -0.562%
COc1ccc(NC(=O)C2CCN(c3ccc(Sc4ccc(C)cc4)nn3)CC2)c(OC)c1 -16.3%
Cc1ccc(CCNC(=O)C2CCN(c3nnc(-n4cccc4CNc4ccc(C)cc4)s3)CC2)cc1 1.18%
COc1ccc(N(C)C(=O)C2CCN(S(=O)(=O)c3cc(Br)cc4c3N(C(C)=O)CC4)CC2)cc1 -10.4%
Cc1c(C(=O)NCc2ccccc2Br)oc2ccc3c(c12)C(=O)CC(C)(C)O3 -38.2%

Potency, inactive and 25.1 µM (active):
CCC1CCCCN1CCCNC(=O)c1cc2c(Cl)nc3ccccc3c2s1 (configuration not stated)

Potency, inactive:
CCn1c(=O)c2cc(C(=O)NCCc3ccc(Cl)cc3)sc2c2ccccc21

Source: PubChem BioAssay AID743266 (National Center for Advancing Translational Sciences (NCATS), 2014)
